Giardia kill – kills Giardia lamblia; Giardia lamblia trophozoite viability; activity change, % at 7.66 µM, hits read low; hit rate 0.15% among 340,000; AID 540267; in the data active = activity change below about -80%; inconclusive = between about -30% and that limit;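 note: parasites exposed to compound for two days anaerobically before the ATP read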
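Killing of trophozoites was scored by loss of ATP luminescence after a 48 hrs anaerobic exposure to compounds at 37 deg C, using 100 cells per well.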
TDP1 cell noCPT – qHTS for Inhibitors of human tyrosyl-DNA phosphodiesterase 1 (TDP1): qHTS in cells in absence of CPT. DT40 Tdp1-/- hTDP1 cells, no CPT, ATP luminescence, 48 h. Potency, µM (titrated, usually from 46.2 µM), for the others: at the top dose activity change, negative = growth inhibition, usual class: inhibitors. hit rate 15% among 420,000. AID 686978, 2013; note: potency is the fitted concentration of half-maximal effect; nearly all actives have a fitted effect of over 55% in size
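Growth kinetics read by CellTiter-Glo luminescence after ≥48 hr at 37 °C. Cells: DT40 Tdp1-/- stably carrying human TDP1, 400 per well, compound exposure in the absence of CPT (DMSO vehicle).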
TDP1 inh – blocks human tyrosyl-DNA phosphodiesterase 1. recombinant TDP1, AlphaScreen DNA substrate cleavage. Potency, µM (titrated, usually from 130 µM), without a hit: at the highest dose activity change, negative = inhibition, actives largely listed as inhibitors. Q9NUW8. hit rate 0.28% among 350,000; note: potency is the fitted concentration of half-maximal effect; nearly all actives have a fitted effect of over 40% in size
Target sequence (Q9NUW8 whole entry, looked up): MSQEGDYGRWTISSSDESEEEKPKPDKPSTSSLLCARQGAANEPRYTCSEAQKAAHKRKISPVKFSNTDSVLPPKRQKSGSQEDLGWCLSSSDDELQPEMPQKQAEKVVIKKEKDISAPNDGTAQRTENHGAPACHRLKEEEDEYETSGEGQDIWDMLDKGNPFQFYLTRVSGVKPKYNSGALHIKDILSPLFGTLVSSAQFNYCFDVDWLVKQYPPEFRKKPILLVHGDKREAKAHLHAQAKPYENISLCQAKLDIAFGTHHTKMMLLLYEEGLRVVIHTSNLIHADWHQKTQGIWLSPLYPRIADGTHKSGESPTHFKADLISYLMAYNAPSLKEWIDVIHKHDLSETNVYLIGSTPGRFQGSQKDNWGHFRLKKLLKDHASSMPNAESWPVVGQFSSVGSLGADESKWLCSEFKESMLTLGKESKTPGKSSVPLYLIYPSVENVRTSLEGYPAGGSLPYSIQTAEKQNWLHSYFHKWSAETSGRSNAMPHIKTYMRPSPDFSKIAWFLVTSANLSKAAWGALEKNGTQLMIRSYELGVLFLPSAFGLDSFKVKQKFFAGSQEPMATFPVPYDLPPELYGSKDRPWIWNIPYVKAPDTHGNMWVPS
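Here, a 5' biotin and 3' phosphotyrosine-FITC DNA oligonucleotide reports Tdp1 activity: intact substrate bridges AlphaScreen beads, while cleavage leaves a 3' phosphate and drops signal. All incubations at room temperature.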
ELG1 DNA repair – inhibitors of ELG1-dependent DNA repair in HEK293T cells; HEK293T ELG1-luciferase reporter, luminescence, 16 h; DNA damage induced by 5-fluorouridine; Potency, µM (doses to about 46.1 µM), without a hit: top-dose activity change, negative = inhibition, most hits filed as inhibitors; hit rate 2.3% among 330,000; AID 504467; note: potency is the fitted concentration of half-maximal effect; nearly all actives have a fitted effect of over 55% in size
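DMSO vehicle served as the neutral condition. Each well held 2,000 cells given 5-fluorouridine plus compound; after 16 hr at 37 °C/5% CO2, ONE-Glo was added and luciferase measured 30 min later.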
IL-1B inflam inh – blocks inflammasome-driven IL-1 beta release | THP-1 LPS/ATP IL-1B secretion, AlphaLISA, 16 h; active compounds read low | activity change, % at 57.5 µM | hit rate 4.7% among 360,000 | AID 743279; in the data active = activity change below about -50%; inconclusive = mostly about -30% to -49%
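Secreted IL-1B measured by AlphaLISA bead assay after 16 h compound exposure of THP-1 cells; compounds (final up to 57.5 uM) added 1 h before LPS (250 ng/mL) and ATP (1.25 mM) stimulation; lower signal means less secretion.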
TDP1 cell CPT – growth inhibition of DT40 Tdp1-/-;hTDP1 cells with camptothecin (screen for TDP1 inhibitors). chicken DT40 Tdp1-/-;hTDP1 cells + 20 nM CPT, ATP luminescence, 48 h. hit rate 12% among 420,000. Potency, µM (highest dose often 46.2 µM), for inactives: top-dose activity change, negative = growth inhibition, hits mostly inhibitors; note: potency is the fitted concentration of half-maximal effect; nearly all actives have a fitted effect of over 55% in size
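Chicken DT40 Tdp1-/- cells stably complemented with human TDP1 were seeded at 400 cells/well in medium containing 20 nM camptothecin, exposed to pin-transferred compounds, and grown at 37 °C for at least 48 hr. Viability was read as ATP luminescence.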
Active calls of the source: *; ? = inconclusive; · = not tested or not shown; [ ] = remark or other dose. Hits are enriched below; roughly 19% of the tested compounds scored in any of these assays. Unless noted, calls come from the whole dose curve; as a rule, active = well fitted curve in the direction sought with a large enough effect; inconclusive = small, poorly fitted or top-dose-only effect, or another doubt; inactive = no such curve, though single readings can be large; an effect the other way counts as inactive or inconclusive. % is set by controls: 0 for no effect and ±100 for the full control effect.

SMILES | Giardia kill | TDP1 cell noCPT | TDP1 inh | ELG1 DNA repair | IL-1B inflam inh | TDP1 cell CPT
CCCN1CCC(=O)N([C@H](CSc2ccc(Br)cc2)c2ccccc2)CC1 | 9 | 16µM* | -4% | ? | 13 | ?
CC(C)(C)C1CCC2(CC1)C(C#N)=C(SCC(=O)NC1CCCCC1)NC(=O)C2C#N (stereo not given) | 14 | 16µM* | 2% | ? | -25 | 21µM*
CCOc1ccc(-c2nc(C#N)c(N3CCN(Cc4ccccc4)CC3)o2)cc1 | 14 | 12µM* | 8% | ? | -5 | ?
O=C(N/N=C/c1ccc(-c2cccc([N+](=O)[O-])c2)o1)c1cccs1 | -1 | -25% | 0% | ? | 35 | 22%
CC(C)Cn1c(N)c(C(=O)COC(=O)c2ccccc2Cl)c(=O)n(C)c1=O | 3 | ? | 7% | ? | 1 | ?
COc1ccc(OC)c(CCNC(=O)c2ccc(CS(=O)(=O)c3ccc(Br)cc3)o2)c1 | 0 | ? | 8% | ? | -12 | 21µM*
O=C(Nc1nncs1)C1c2ccccc2Oc2ccccc21 | -2 | -22% | 2% | 1% | -13 | ?
COc1ccc(/C=C/CN2CCCC(CCC(=O)NCc3ccc(F)c(F)c3)C2)cc1 (stereo not given) | 15 | 16µM* | 9% | 4% | -84* | ?
O=C(Nc1ccc(Cl)cc1Cl)c1cc2ccccc2o1 | -20 | -15% | · | ? | 17 | -4%
Cc1ccc2nc(N(CCN3CCOCC3)C(=O)CCS(=O)(=O)c3ccccc3)sc2c1 | -6 | 12µM* | -1% | ? | ? | 12µM*
CC(C)(C)NS(=O)(=O)c1ccc(NC(=O)C(Sc2ccccc2)c2ccccc2)cc1 (stereo not given) | -6 | ? | 3% | ? | ? | ?
COc1ccc(NC(=O)c2oc3ccccc3c2NC(=O)Cc2cccs2)cc1 | · | ? | 1% | · | · | ?
Cc1ccc(Sc2ccc(N3CCC(C(=O)Nc4ccc(C)c(F)c4)CC3)nn2)cc1 | · | ? | 1% | · | · | -9%
O=c1[nH]c(=O)c2ncn(C3OC(CO)C(O)C3O)c2[nH]1 (stereo not given) | -14 | -5% | 3% | · | · | 2%
Cc1ccccc1N1C(=O)c2cc(S(N)(=O)=O)c(Cl)cc2N[C@H]1C | · | · | -2%[21 µM] | · | · | ·
Cc1ccc(-c2ccc(C(=O)NCc3ccccc3)o2)c2ccccc12 | -1 | ? | 1% | 0% | -22 | 23µM*
CC(C)n1c(SCC(=O)Nc2nncs2)nnc1-c1ccco1 | 22 | 0% | 11µM* | 24% | 9 | 4%
COc1ccc(/C=C/C(=O)Nc2ccc3nc4n(c(=O)c3c2)CCCC4)cc1 | 2 | -22% | 0% | ? | ? | -18%
CCn1c(COC(=O)CNC(=O)c2ccccc2)nc2cc(S(=O)(=O)N(C)C)ccc21 | 1 | -16% | -13% | 2% | -2 | -20%
Cc1oc2ccc(O)c(CN3CCCCC3C)c2c1C(=O)Nc1ccccc1 (stereo not given) | · | ? | 1% | · | · | ?
Cc1cc(NCc2ccccc2)n2ncc(-c3ccccc3)c2n1 | 1 | ? | · | ? | -29 | -2%
Cc1cccc(NC(=O)COC(=O)c2ccc(S(=O)(=O)N3CCCC3)cc2)c1 | 7 | 5% | 0% | 11% | 8 | 1%
CCN1CCSc2ccc(C(=O)NC(C)c3ccccc3)cc21 (stereo not given) | · | 23µM* | 6% | · | · | 18µM*
CCOC(=O)N1CCN(Cc2nc3c(c(=O)n(C)c(=O)n3C)n2Cc2cccc3ccccc23)CC1 | -7 | ? | 3% | ? | -4 | 23µM*
O=C(CC1C(=O)NCCN1CC1CCCCC1)NCc1cccc(F)c1F (stereo not given) | 10 | -2% | 7% | 1% | -12 | 1%
SMILES | Giardia kill | TDP1 cell noCPT | TDP1 inh | ELG1 DNA repair | IL-1B inflam inh | TDP1 cell CPT
CC(=O)N1CCN(c2ccc(NC(=O)COc3ccc(Cl)cc3Cl)cc2)CC1 | 10 | 18µM* | 6% | 9.2µM* | ? | 23µM*
COc1cccc(Oc2cn[nH]c2-c2ccc(O)cc2O)c1 | -7 | ? | 7% | ? | 15 | 9.2µM*
CCCN(C(=O)COC(=O)Cn1c(=O)oc2ccccc21)c1c(N)n(Cc2ccccc2)c(=O)[nH]c1=O | 19 | -5% | · | ? | 12 | -11%
N#CC(C#N)=C1c2cc(S(=O)(=O)NCCO)ccc2-c2ccc(S(=O)(=O)NCCO)cc21 | -1 | ? | · | -3% | ? | 13µM*
Nc1c(S(=O)(=O)c2cccs2)c2nc3ccccc3nc2n1/N=C/c1cccc(O)c1 | 23 | ? | 4% | 18µM* | -80* | 13µM*
CC1(C(=O)NCc2ccccc2Br)CCN1Cc1c(F)cccc1F (stereo not given) | · | ? | · | · | -21 | ?
COc1ccc(CCC(=O)N2CCCC(Nc3ccccc3)C2)cc1OC (stereo not given) | -9 | -15% | 4% | -2% | 16 | -25%
CCOC(=O)c1ccc(N2C(=O)C3CC=CCC3C2=O)cc1 (stereo not given) | 14 | -4% | 6% | 26% | 9 | 0%
COc1ccc(/C=C2/SC(=O)N(CC(=O)Nc3cc(C)on3)C2=O)cc1OC | -7 | -1% | 1% | ? | 0 | 0%
CCN(c1ccc(NC(=O)COC(=O)/C=C/c2ccco2)cc1)C(C)C | 0 | 18µM* | 6% | 16% | -2 | 26µM*
CCCCN1C(N)=NC[C@@H]1CCCCN | 14 | 1% | · | · | 18 | -9%
Cc1ccc(C23CC4CC(CC(CC(=O)NC(C)(C)CO)(C4)C2)C3)cc1 | -22 | 15µM* | · | ? | 34 | 26µM*
C[C@H]1CN([C@@H](C)CO)C(=O)c2cccc(NC(=O)Nc3ccc(C(F)(F)F)cc3)c2O[C@@H]1CN(C)S(=O)(=O)c1ccccc1 | 2 | 21µM* | 3% | ? | -4 | ?
Cc1nc2ncnn2c(C)c1CCC(=O)NCc1ccccc1Cl | · | 0% | 2% | · | · | 19%
O=C(CSc1nnc2ccccn12)N1CCc2ccccc21 | -22 | -4% | 5% | ? | -7 | 0%
O=C(CSc1nc2ccccc2c(=O)n1-c1ccc(F)cc1F)NC1CC1 | · | ? | · | · | 0 | -10%
COc1ccc(-c2nc3n(n2)C(c2ccccc2OC)C(C(=O)Nc2cccnc2)=C(C)N3)cc1 (stereo not given) | · | ? | · | · | · | -16%
COc1cccc(CNC(=O)C2CCN(S(=O)(=O)c3cccs3)CC2)c1 | -6 | -10% | 2% | 3% | 6 | 9%
CCC(=O)N1CCN(c2ccc(Cl)cc2NC(=O)c2ccc([N+](=O)[O-])o2)CC1 | -101* | ? | 3% | -17% | 3 | 18µM*
COC1CCCN(Cc2cn(C)nc2-c2ccc(Oc3ccccc3)cc2)C1 (stereo not given) | -4 | -27% | 3% | 11% | ? | -15%
Cc1nc(N/N=C/c2ccc(O)cc2)c2cnn(-c3ccccc3)c2n1 | -12 | 23µM* | 3% | -22% | -74* | ?
CCC/C(C)=N/NC(=O)c1ccccc1O | -5 | ? | -10% | 12% | 46 | 6%
S=C(NCc1ccncc1)Nc1ccc(Cl)cc1Cl | -3 | -18% | 0% | 16µM* | 22 | ?
Cc1cc(/C=C2/NC(=O)NC2=O)c(C)n1-c1ccccn1 | -14 | -10% | 2% | ? | 42 | -5%
COc1ccccc1CNC(=O)c1cc2c(=O)[nH]c3ccccc3c2n1C | · | · | -2% | -18% | · | ·
